Source: PubChem
Rows were chosen to be rich in hits. Some 2% of all compounds tested hit in one or more screens of this group.
TR SRC2 fluor cs = alters Texas Red total fluorescence, flagging assay interference | actives 0.29% (n = 280,000) | TRb/SRC2 Texas Red total fluorescence interference | Potency, µM (top dose mostly 106 µM) | AID 1479; active = well fitted curve in either direction with a large enough effect; inconclusive = small, poorly fitted or top-dose-only effect
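Human TRb ligand-binding domain at 0.6 uM with 20 nM Texas Red SRC2 peptide in Tris buffer containing 1 uM T3 and 5% DMSO, incubated with compound 5 h at ambient temperature. Total fluorescence (555/632 nm) calculated as parallel + 2 × perpendicular.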
TRb-SRC2 inh = disrupts binding of human TR beta to SRC2; P10828; TRbeta-SRC2 peptide binding, fluorescence polarization; receptor liganded with 1 µM T3; Potency, µM (doses to about 106 µM), most hits filed as inhibitors; actives 0.065% (n = 280,000); also: nearly all actives have a fitted effect of over 50% in size
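Human TRb LBD (0.6 uM) plus Texas Red-labeled SRC2 peptide (20 nM), 1uM T3, 5% DMSO, 5 hr at ambient temperature. Decreased polarization (555/632 nm) flags inhibition; data normalized to free and bound peptide controls.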
Coupling enz = coupling enzyme interference in Giardia aldolase counter-screen; coupling enzyme system counterscreen, AmpLite Red fluorescence; activity change, negative = inhibition, % at 58.2 µM, hits read low; actives 0.67% (n = 290,000); AID 2472; in the data active = activity change below about -30%
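First, compound is pin-transferred into glyceraldehyde-3-phosphate coupling-enzyme reagent at 57.5 uM final and held 10 min at RT. Next, substrate, coupling system and AmpLite Red are added. After 20 min RT, fluorescence (525/598 nm) is read.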
HTT ATP protect = cytoprotection in Huntington HTT-Q103 PC12 cell model; PC12 HTT-Q103 induced, cytoprotection, ATP luminescence, 40 h; Potency, µM (top dose mostly 56.4 µM), hits mostly activators; actives 0.14% (n = 230,000); also: nearly all actives have a fitted effect of over 45% in size
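Compounds added alongside 100 nM tebufenozide, which induces toxic Q103 huntingtin exon 1-GFP in stable PC12 cells; surviving cells quantified by luminescent ATP measurement. Medium: phenol red-free DMEM, 5% equine and 5% calf serum.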
KDM4E inh = inhibitors of human JMJD2E histone demethylase. B2RXH2. JMJD2E catalytic domain, FDH-coupled NADH fluorescence (FDH is formaldehyde dehydrogenase). Potency, µM (doses to about 57.1 µM), hits mostly inhibitors. actives 1.6% (n = 230,000); active = well fitted inhibition curve with a large enough effect, not every such curve was filed as active; inconclusive = small, poorly fitted or top-dose-only effect, or another doubt; inactive = no such curve, though single readings can be large or run the other way; also: nearly all actives have a fitted effect of over 50% in size
Target sequence (B2RXH2 1-337 limits assumed): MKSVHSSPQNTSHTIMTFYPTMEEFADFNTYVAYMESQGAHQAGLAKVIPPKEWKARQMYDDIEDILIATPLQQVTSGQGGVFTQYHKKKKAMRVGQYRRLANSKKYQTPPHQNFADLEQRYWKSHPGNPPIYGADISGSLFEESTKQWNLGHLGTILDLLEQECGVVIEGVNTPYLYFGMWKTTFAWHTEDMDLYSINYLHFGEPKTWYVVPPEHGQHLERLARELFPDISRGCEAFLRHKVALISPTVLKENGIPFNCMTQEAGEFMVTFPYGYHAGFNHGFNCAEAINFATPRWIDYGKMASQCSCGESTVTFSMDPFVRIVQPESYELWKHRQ
HTT aggregate = reduces HttQ103-GFP aggregates in PC12 cells | PC12 HttQ103-GFP aggregates, Acumen cytometry, 40 h | Potency, µM (highest dose often 46.1 µM), usual class: inhibitors | actives 1.1% (n = 220,000) | AID 1688; also: nearly all actives have a fitted effect of over 60% in size
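PC12 cells with ecdysone-inducible HTT exon1 Q103-GFP, induced by 100 nM tebufenozide, given compounds in a concentration series. GFP aggregates (1–25 um, 6 SD above background) counted in lysates by laser-scanning cytometry, 488 nm excitation.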
Large screens that a line does not name were inactive; [ ] = another dose, or the depositor's remark. Unless noted, calls follow the shape of the dose curve; as a rule, active = well fitted curve in the direction sought with a large enough effect; inconclusive = small, poorly fitted or top-dose-only effect, or another doubt; inactive = no such curve, though single readings can be large; an effect the other way counts as inactive or inconclusive.

O=C(Cc1ccc(S(=O)(=O)N2CCOCC2)s1)Nc1ccc2c(c1)CCC2	none
O=C(Nc1ccc2c(c1)nc1n2CCN(Cc2ccccc2)C1)NC1CCCCC1	Coupling enz -37, KDM4E inh inconclusive
Cc1ccc2onc(CNC(=O)Nc3ccccc3C#N)c2c1	none (no result: Coupling enz, HTT ATP protect, KDM4E inh, HTT aggregate)
O=C(NNC(=O)c1cc2cc(Br)ccc2oc1=O)c1ccc(O)cc1O	HTT ATP protect inconclusive, KDM4E inh inconclusive, HTT aggregate 35µM
O=C(c1ccco1)[C@@H]1[C@@H]2C(=O)N(c3ccc(F)cc3)C(=O)[C@@H]2C2c3ccccc3C=CN21 (some centres undefined)	Coupling enz -40
Cc1ccc(C(=O)O/N=C/c2c(C(F)(F)F)nn(C)c2Sc2ccc(Cl)cc2)cc1	HTT aggregate 12.6µM
O=C1NCC(c2ccccc2)C1C(=O)N/N=C\c1ccc(-c2ccc(Cl)c(Cl)c2)o1 (centres undefined)	KDM4E inh inconclusive
[O-][n+]1ccccc1SSc1cccc[n+]1[O-]	HTT aggregate 5µM (no result: Coupling enz, KDM4E inh)
Cc1ccc(-n2ncc3c(=O)n(Cc4ccccc4C)cnc32)cc1C	none (no result: Coupling enz, HTT ATP protect, KDM4E inh, HTT aggregate)
COC(=O)c1ccc(NC(=O)C(C)N2Cc3ccccc3C2=O)cc1 (centres undefined)	none (no result: Coupling enz, HTT ATP protect, KDM4E inh, HTT aggregate)
CCC(=O)N1CCN(c2ccc(NC(=O)c3cc4ccccc4o3)cc2Cl)CC1	KDM4E inh inconclusive, HTT aggregate inconclusive
CC(C)CC(=O)Nc1ccc([N+](=O)[O-])cc1Cl	none
COc1ccc(C(=O)n2nc(N)c3cc4ccc(C)cc4nc32)cc1OC	none (no result: Coupling enz, HTT ATP protect, KDM4E inh, HTT aggregate)
CCCCn1nnc(NC(=O)c2sc3cc(Cl)ccc3c2Cl)n1	HTT aggregate 0.631µM
COc1ccc(-n2c(NC(=O)c3ccco3)c(C#N)c3nc4ccccc4nc32)cc1	Coupling enz -52
CCCCn1c(NC(=O)c2ccccc2Cl)c(C#N)c2nc3ccccc3nc21	TRb-SRC2 inh inconclusive, KDM4E inh inconclusive, HTT aggregate 10µM
O=C(CCl)NCc1c(Cl)cccc1-n1cccc1	HTT aggregate 13µM
CC(C)NC(=O)N1CC2(CCN(C(=O)c3cc(C(F)(F)F)cc(C(F)(F)F)c3)CC2)C1	none (no result: TR SRC2 fluor cs, TRb-SRC2 inh, KDM4E inh, HTT aggregate)
O=C1C(Cl)=C(Nc2ccc3cn[nH]c3c2)C(=O)c2ccccc21	Coupling enz -36, KDM4E inh 10µM, HTT aggregate 4µM
CCCC(=O)N1CCN(c2ccc(NC(=O)c3cc4ccccc4o3)cc2Cl)CC1	Coupling enz -40.2, KDM4E inh inconclusive, HTT aggregate 11.2µM
CCOC(=O)c1cnc(-n2nc(C)cc2C)nc1NNc1nc(C)cc(C)n1	none
CC(C)(c1ccccc1)c1ccc(OCC(O)CNC2CCN(Cc3ccccc3)CC2)cc1 (centres undefined)	KDM4E inh 10µM, HTT aggregate inconclusive
COC1=C(OC)C(=O)C(CCCCCCCCCCO)=C(C)C1=O	Coupling enz -65, HTT aggregate inconclusive
COc1ccccc1C(=O)N1CCN(Cc2ccc3c(c2)OCO3)CC1	HTT aggregate 2.82µM
CCN1/C(=C/c2ccc3cc(C)cc(C)c3[n+]2CC)Sc2cc(C)ccc21	KDM4E inh inconclusive, HTT aggregate inconclusive
CCOC(=O)C1=C(C)N=C2SC(C)C(=O)N2C1c1cccc(F)c1 (centres undefined)	HTT ATP protect 25µM
COc1ccc(OCC(O)CNC2CCCC2)cc1 (centres undefined)	none (no result: TR SRC2 fluor cs, TRb-SRC2 inh, HTT ATP protect, KDM4E inh, HTT aggregate)
Nc1cc(Cl)nc(C(=O)O)c1Cl	none (no result: Coupling enz, HTT ATP protect, KDM4E inh, HTT aggregate)
Cc1ccc(OCC(=O)NCC2(N3CCN(C)CC3)CCCCC2)cc1C	none (no result: Coupling enz, HTT ATP protect, KDM4E inh, HTT aggregate)
COc1ccc(CCNC(=O)CCn2c(=O)c3ccccc3n(CC(=O)Nc3cccc(C)c3)c2=O)cc1OC	none (no result: Coupling enz, HTT ATP protect, KDM4E inh, HTT aggregate)
COCCN1CCn2c(nc3cc(NC(=O)NC4CCCCC4)ccc32)C1	Coupling enz -31, KDM4E inh inconclusive
CCC(=O)N1CCc2cc(Br)cc(S(=O)(=O)CCC(=O)NCc3ccc(F)cc3)c21	none (no result: Coupling enz, HTT ATP protect, KDM4E inh, HTT aggregate)
O=C(Cl)c1cc(Cl)cc(Cl)c1	none (no result: Coupling enz, HTT ATP protect, KDM4E inh, HTT aggregate)
CCn1c(CSc2ncn[nH]2)nc2cc(C(=O)O)ccc21	TR SRC2 fluor cs inconclusive, TRb-SRC2 inh inconclusive, KDM4E inh inconclusive
